A number with no mark means an inactive call.
What follows are molecules tested on Mel-DCC-11-R (assay: cell viability relative to DMSO control (fraction of DMSO control); higher = less cytotoxic, active = 0.8 or less). Conditions: 1 µM; 120 h; vemurafenib co-treatment 8 µM.
In short: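 Three cell types were screened against 315 approved anti-cancer drugs from TargetMol, acoustically pre-spotted in 384-well plates at 1 µM in duplicate over 120 h: NHEM-hTERT immortalized melanocytes (2500/well), patient-derived Mel-DCC-11 and its resistant subline Mel-DCC-11-R (both 1500/well), all in 40 µl per well. The subline was tested alone and with 8 µM of its selecting drug. Viability, measured by luminescence, was normalised to vehicle controls and averaged across duplicates, with ATPlite 1step as the readout.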
For `CC(C)(CO)c1cc2cc(NC(=O)C3(c4ccc5c(c4)OC(F)(F)O5)CC3)c(F)cc2n1C[C@@H](O)CO`, the cell viability was 1.07.
In the case of `CC/C(=C(\c1ccc(O)cc1)c1ccc(OCCNC)cc1)c1ccccc1` [(E/Z)-Endoxifen], the cell viability is reported as 1.14.
For `CCc1cnn2c(NCc3ccc[n+]([O-])c3)cc(N3CCCC[C@H]3CCO)nc12` [Dinaciclib], the cell viability was 0.0642 (active).
`Cc1nc(Nc2ncc(C(=O)Nc3c(C)cccc3Cl)s2)cc(N2CCN(CCO)CC2)n1.O` [Dasatinib monohydrate] gave a cell viability of 1.54.
For `Cc1cc(Nc2ncc(Cl)c(Nc3ccccc3S(=O)(=O)C(C)C)n2)c(OC(C)C)cc1C1CCNCC1`, the cell viability was 0.873.
